Inconclusive results are not listed. Active and inactive are the calls of the source.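 The calls were made as follows, unless noted: active = efflux inhibition above 0.42, the validation set average plus 4 SD; inconclusive = no clear call, values can overlap the other calls; inactive = the rest.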
Experiments:
[1] = yeast TOR pathway RPL19A-GFP modulators, primary screen, cell-based, S. cerevisiae, multiplex flow cytometry (AID 1862; in the data active = percent of DMSO control GFP below about 86%;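 also: lower values mimic rapamycin by blocking the RPL19A rise seen in DMSO cells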); details: S. cerevisiae RPL19A-GFP strain, flow cytometry fluorescence, 3 h; at 10 µM; stronger effect = lower value
[2] = modulators of MEP2-GFP levels in yeast, primary screen, S. cerevisiae, multiplex flow cytometry (AID 1867;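 active = GFP response, as percent of the DMSO control, above the screen-wide mean plus 3 SD, about 139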;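 also: median GFP channel fluorescence of barcode-gated MEP2-GFP cells measured by flow cytometry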); details: S. cerevisiae MEP2-GFP strain, 3 h, at 10 µM, stronger effect = higher value, 100% means same as DMSO wells
[3] = modulators of CIT2-GFP expression in yeast, primary screen, S. cerevisiae, GFP fusion, multiplex flow cytometry (AID 1870;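 active = percent response above a set limit, the screen-wide mean plus 3 SD, cut at about 130% in these data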;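 also: barcoded CIT2-GFP strain pooled with four other GFP strains with rapamycin as positive control; median GFP fluorescence per well over plate mean of DMSO wells so 100% = DMSO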); details: 3 h, at 10 µM, stronger effect = higher value
[4] = modulators of LAP4-GFP expression in yeast, primary screen, S. cerevisiae, multiplex flow cytometry (AID 1873;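 active = GFP signal, as percent of the solvent control, above the screen mean plus 3 SD, about 149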); details: 3 h, at 10 µM, stronger effect = higher value
[5] = inhibitors of CD8+ T cell-vesicle binding, pilot screen, LFA-1/ICAM-1 modulator project, MLPCN validation set, flow cytometry (AID 2523;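 active = response below a set limit, under 55% cells CD8-positive and vesicle-bound, and CD8 cells' 90th-percentile brightness under 279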;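 as to vesicle binding response: mean PE anti-B7-1 fluorescence of CD8+ cells relative to row control; 100% = QL9-loaded vesicles with DMSO vehicle in the same plate row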); details: 2C mouse CD8+ T cells, at 7 µM, stronger effect = lower value; double positive events: measured here: CD8+/vesicle+ event percentage
[6] = molecular target: Integrin beta-1 (Homo sapiens) + Integrin alpha-4 (Homo sapiens) (UniProt P13612+P05556); test: inhibition of HUTS-21 binding to VLA-4, pilot screen, VLA-4 allosteric modulator project, U937 cells, HUTS-21 mAb, flow cytometry, validation set (AID 2674;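 active = inhibition above 50%, about 3 SD of the validation set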;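 also: antibody binding induced by the VLA-4 ligand LDV present at three times its Kd; 0% = LDV ligand with antibody and no compound and 100% = antibody without LDV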); details: HUTS-21 LIBS mAb binding, at 6.7 µM, stronger effect = higher value, binding induced by LDV ligand
Integrin beta-1 (Homo sapiens) + Integrin alpha-4 (Homo sapiens), sequence (P05556 whole entry, looked up): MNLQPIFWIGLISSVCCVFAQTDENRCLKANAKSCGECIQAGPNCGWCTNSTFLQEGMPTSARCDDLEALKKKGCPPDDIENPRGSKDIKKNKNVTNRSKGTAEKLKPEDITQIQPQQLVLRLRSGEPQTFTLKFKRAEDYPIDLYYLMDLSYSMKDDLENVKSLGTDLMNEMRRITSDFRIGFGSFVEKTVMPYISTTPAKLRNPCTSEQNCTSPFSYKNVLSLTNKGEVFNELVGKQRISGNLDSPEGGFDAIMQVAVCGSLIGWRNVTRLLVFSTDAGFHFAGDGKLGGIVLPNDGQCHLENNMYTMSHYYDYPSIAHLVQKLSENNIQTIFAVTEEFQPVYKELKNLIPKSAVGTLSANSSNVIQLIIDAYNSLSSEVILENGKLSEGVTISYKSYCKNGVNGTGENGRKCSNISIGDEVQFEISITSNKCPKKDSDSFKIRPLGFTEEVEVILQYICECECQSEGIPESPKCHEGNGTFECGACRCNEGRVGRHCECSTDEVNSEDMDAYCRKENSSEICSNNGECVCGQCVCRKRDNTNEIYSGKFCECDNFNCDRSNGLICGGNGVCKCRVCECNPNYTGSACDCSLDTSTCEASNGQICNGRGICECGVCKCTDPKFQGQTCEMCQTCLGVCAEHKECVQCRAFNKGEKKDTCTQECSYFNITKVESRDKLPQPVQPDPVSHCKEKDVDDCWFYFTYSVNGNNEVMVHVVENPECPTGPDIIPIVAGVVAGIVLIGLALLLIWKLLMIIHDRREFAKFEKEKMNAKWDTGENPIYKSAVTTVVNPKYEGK
Integrin beta-1 (Homo sapiens) + Integrin alpha-4 (Homo sapiens), sequence (P13612 whole entry, looked up): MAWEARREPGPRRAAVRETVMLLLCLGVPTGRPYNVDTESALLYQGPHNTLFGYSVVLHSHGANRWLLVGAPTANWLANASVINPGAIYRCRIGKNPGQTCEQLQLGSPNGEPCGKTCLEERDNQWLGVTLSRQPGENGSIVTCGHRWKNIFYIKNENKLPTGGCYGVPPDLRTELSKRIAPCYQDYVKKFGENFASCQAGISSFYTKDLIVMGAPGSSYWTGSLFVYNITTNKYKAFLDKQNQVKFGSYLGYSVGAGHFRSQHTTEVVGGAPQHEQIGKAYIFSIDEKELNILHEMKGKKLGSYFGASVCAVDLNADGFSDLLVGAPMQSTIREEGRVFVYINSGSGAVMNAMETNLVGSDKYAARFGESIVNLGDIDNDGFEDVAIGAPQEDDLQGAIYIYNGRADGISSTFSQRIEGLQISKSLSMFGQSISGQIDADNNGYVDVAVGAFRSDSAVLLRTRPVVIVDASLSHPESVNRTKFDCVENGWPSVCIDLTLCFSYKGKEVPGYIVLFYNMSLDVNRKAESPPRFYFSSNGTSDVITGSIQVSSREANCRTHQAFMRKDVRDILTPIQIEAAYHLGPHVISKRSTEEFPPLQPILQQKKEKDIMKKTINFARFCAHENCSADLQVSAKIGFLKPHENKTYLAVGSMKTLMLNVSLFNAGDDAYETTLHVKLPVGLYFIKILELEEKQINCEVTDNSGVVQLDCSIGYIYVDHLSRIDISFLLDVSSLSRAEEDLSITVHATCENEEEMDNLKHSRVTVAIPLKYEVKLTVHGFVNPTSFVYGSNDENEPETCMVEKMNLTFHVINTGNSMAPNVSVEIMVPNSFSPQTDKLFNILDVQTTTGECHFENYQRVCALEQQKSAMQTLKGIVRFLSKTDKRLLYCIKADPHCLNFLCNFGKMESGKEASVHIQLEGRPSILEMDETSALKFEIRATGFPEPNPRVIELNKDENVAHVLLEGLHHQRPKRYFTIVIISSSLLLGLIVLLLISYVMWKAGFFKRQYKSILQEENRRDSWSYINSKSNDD

[7] = superoxide lowering in aged yeast cells, pilot screen, validation compound set (AID 2706;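 active = superoxide response below 65% of plate, a cut near 3 SD across the whole screen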;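 also: yeast exposed to compound for one week at 30 degrees C before staining; 100% = mean of all compound wells on the same plate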); details: S. cerevisiae aging, superoxide DHE fluorescence; at 10 µM, stronger effect = lower value
[8] = molecular target: Beta-adrenergic receptor kinase 1 (Homo sapiens) (UniProt P25098); test: GRK2 binders displacing RNA aptamer, biochemical, validation, human GRK2, bead flow cytometry (AID 488806;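 active = aptamer binding inhibition above 30%, about 3 SD of noise from non-fluorescent compounds; inactive = inhibition at or below 30%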); details: bead-bound GRK2, FAM-aptamer displacement, at 10 µM, stronger effect = higher value
Beta-adrenergic receptor kinase 1 (Homo sapiens), sequence (P25098 whole entry, looked up): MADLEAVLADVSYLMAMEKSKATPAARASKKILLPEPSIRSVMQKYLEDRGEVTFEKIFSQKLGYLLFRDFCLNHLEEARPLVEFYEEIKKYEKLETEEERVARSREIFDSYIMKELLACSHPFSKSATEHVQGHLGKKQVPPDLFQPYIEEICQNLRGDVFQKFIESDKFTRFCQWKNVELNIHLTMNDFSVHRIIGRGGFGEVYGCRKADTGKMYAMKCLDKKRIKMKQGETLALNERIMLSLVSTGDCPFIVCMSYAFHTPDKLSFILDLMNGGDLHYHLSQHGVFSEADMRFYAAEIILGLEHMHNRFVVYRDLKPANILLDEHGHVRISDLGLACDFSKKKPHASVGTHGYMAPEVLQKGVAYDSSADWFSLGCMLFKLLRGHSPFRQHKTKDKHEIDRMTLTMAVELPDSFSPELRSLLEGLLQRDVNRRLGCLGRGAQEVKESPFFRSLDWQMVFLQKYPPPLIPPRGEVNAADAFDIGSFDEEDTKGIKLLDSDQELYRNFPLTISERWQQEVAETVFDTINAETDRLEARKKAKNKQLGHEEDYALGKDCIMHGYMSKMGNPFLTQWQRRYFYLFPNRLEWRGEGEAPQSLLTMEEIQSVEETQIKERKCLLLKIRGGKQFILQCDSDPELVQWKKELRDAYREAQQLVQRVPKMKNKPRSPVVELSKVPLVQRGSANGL

[9] = molecular target: Beta-2 adrenergic receptor (Homo sapiens) (UniProt P07550); test: beta2AR agonists driving receptor internalization, pilot screen, cell-based, FAP fluorogen, flow cytometry, validation set (AID 504459;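 active = percent response above 42, roughly 3 SD of non-fluorescent test compounds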;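 also: agonist-driven loss of surface beta2AR via internalization measured by FAP dye flow cytometry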); details: Am2.2-beta2AR cells, FAP surface receptor flow cytometry; at 10 µM; stronger effect = higher value
Beta-2 adrenergic receptor (Homo sapiens), sequence (P07550 whole entry, looked up): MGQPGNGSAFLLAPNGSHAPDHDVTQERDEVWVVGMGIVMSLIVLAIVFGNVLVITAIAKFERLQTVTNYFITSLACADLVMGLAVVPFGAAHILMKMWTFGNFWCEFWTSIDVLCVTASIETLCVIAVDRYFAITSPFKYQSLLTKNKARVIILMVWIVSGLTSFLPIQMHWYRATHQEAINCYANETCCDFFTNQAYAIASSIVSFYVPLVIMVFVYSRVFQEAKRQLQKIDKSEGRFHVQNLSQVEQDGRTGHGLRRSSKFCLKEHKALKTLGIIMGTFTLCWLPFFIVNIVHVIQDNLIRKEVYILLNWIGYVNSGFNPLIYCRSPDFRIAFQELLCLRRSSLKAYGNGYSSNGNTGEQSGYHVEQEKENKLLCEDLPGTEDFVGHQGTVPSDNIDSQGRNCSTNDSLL

[10] = molecular target: AP-2 complex subunit beta (Homo sapiens) (UniProt P63010); test: inhibitors of arrestin peptide binding to AP2, pilot screen, biochemical, validation set, GST-AP2 beads, flow cytometry (AID 504541;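 active = inhibition above 54%, about 3 SD of non-fluorescent compounds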;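 also: AP2 carries R879A mutation and is captured from E. coli lysate; bead-bound FITC arrestin peptide fluorescence measuring arrestin peptide binding to AP2; 0% = DMSO wells and 100% = excess unlabeled arrestin peptide control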); details: FITC arrestin peptide, at 10 µM, stronger effect = higher value, AP2 beta2 appendage fragment, R879A mutant
AP-2 complex subunit beta (Homo sapiens), sequence (P63010 whole entry, looked up, the tested form may be a part, one chain of several): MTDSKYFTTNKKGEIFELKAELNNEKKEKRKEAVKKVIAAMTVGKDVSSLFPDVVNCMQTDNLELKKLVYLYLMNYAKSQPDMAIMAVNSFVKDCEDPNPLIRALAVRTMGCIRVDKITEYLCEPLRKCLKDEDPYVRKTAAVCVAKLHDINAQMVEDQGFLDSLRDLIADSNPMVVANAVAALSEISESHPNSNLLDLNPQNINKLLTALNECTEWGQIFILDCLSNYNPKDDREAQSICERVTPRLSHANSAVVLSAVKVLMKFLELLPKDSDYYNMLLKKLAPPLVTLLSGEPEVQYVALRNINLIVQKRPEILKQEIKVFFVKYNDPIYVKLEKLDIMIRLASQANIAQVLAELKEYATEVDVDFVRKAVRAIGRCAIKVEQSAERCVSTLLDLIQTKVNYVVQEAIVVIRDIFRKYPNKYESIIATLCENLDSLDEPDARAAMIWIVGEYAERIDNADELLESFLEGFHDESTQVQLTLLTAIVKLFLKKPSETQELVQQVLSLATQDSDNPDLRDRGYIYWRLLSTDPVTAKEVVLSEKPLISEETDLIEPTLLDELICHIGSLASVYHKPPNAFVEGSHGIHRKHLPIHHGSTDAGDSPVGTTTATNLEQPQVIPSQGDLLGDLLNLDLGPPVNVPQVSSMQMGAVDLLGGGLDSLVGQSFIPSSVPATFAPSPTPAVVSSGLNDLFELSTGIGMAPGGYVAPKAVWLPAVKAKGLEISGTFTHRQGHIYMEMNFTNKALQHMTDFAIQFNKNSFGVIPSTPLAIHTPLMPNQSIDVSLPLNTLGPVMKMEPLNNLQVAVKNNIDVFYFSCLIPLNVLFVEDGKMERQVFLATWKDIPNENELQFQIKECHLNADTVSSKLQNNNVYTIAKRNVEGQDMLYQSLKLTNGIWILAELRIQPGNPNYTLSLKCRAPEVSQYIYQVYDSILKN

[11] = yeast V-ATPase proton transport modulators, S. cerevisiae, pHLuorin, HTS validation (AID 504600; in the data active = response above about 15%;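 also: plate controls were DMSO for no effect and reference compound for full effect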); details: S. cerevisiae pHLuorin cytosolic pH, at 10 µM, stronger effect = higher value
[12] = test system: anti-desmoglein-3 scFv antibody binding to human DSG3; test: inhibitors of anti-DSG3 scFv binding to DSG3, pilot screen, biochemical, validation compound set, bead-based, flow cytometry (AID 588368;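 active = binding below the plate cutoff, the plate median minus 3 SD, with a reading above zero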;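 also: signal is the median channel fluorescence of bead-bound GFP antibody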); details: Protein G beads, DSG3-Fc, scFv-GFP binding, at 10 µM, stronger effect = lower value
[13] = inhibitors of fungal efflux pumps CDR1, CDR2, MDR1, pilot screen, validation compound set, multiplex, phenotypic (AID 588506);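 also: Nile Red retained in cells so higher fluorescence means more efflux inhibition; 0 = negative control wells and 1 = enniatin B 25 µM full block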; details: S. cerevisiae pump-expressing triplex, Nile Red efflux flow cytometry; at 10 µM; stronger effect = higher value; the pumps come from Candida albicans
[14] = molecular target: ATP-binding cassette sub-family B member 6 (Homo sapiens) (UniProt Q9NP58); test: ABCB6 transporter inhibitors, pilot screen, K562-ABCB6 cells, flow cytometry, validation set (AID 588550;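 active = inhibition above the screen-wide mean plus 3 SD, about 51%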;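 also: 0% = DMSO wells and 100% = benzethonium chloride 70 µM positive control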); details: K562-ABCB6 porphyrin accumulation, 1 h, at 10 µM, stronger effect = higher value
ATP-binding cassette sub-family B member 6 (Homo sapiens), sequence (Q9NP58 whole entry, looked up): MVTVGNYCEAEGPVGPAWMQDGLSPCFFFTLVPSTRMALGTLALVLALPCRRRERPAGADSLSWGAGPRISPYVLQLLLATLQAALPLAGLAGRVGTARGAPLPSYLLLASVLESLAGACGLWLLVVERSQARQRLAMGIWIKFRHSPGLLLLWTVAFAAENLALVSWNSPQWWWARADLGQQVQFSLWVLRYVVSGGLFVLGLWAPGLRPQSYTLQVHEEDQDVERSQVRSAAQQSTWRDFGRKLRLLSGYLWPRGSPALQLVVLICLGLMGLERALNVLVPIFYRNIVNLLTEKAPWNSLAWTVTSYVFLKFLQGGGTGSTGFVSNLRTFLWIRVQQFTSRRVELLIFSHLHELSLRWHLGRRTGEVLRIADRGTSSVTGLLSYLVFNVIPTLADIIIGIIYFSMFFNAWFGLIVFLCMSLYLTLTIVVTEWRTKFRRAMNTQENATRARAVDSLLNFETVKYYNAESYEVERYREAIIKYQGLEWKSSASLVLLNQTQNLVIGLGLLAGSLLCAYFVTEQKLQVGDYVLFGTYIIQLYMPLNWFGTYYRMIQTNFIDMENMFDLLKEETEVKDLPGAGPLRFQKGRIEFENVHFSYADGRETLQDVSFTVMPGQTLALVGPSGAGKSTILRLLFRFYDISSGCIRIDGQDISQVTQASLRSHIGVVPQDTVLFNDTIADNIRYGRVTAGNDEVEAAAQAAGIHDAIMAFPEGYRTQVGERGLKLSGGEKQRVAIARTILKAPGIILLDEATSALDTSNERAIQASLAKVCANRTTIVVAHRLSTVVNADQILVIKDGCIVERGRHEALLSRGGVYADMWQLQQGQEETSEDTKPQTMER

[15] = promoters of myeloid differentiation in arrested cells, primary screen, cell-based, GFP/MAC1 double positive, flow cytometry, validation set (AID 588685;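 active = differentiation response of at least 50%, scaled between solvent and reference control, from cells with both markers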;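 also: compound exposure lasts four days before antibody staining and flow analysis; 0% = DMSO wells and 100% = 5 µM fulvestrant positive control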); details: ER-HoxA9 marrow cells, stronger effect = higher value, normalized: vehicle 0, fulvestrant 100
[16] = modulators of AGP1-GFP expression in yeast TOR pathway, primary screen, cell-based, multiplex flow cytometry, S. cerevisiae (AID 1887;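 active = GFP signal above the screen-wide mean plus 3 SD, that is over about 124.5% of the solvent control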;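 also: AGP1-GFP fusion strain of S. cerevisiae within a five-strain barcoded multiplex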); details: 3 h, at 10 µM, stronger effect = higher value

SMILES | percent of DMSO control GFP [1] | GFP response vs DMSO [2] | percent response of DMSO control [3] | GFP response vs DMSO [4] | double positive events [5] | vesicle binding response [5] | inhibition [6] | superoxide response (% of plate) [7] | aptamer binding inhibition [8] | response [9] | inhibition [10] | response [11] | binding (% of control) [12] | efflux inhibition (fraction of control) [13] | inhibition [14] | differentiation response [15] | GFP response, % of DMSO [16]
O=C1NC2(Nc3ccccc31)C(=O)Nc1ccc(Br)cc12 (stereo not given) | 91.7% (inactive) | 127% (inactive) | 102% (inactive) | 85.8% (inactive) | 72% | 220% (inactive) | -3.24% (inactive) | 102% (inactive) | 2% (inactive) | -4.23% (inactive) | 1.97% (inactive) | 1.05% (inactive) | 98.7% (inactive) | -0.13 (inactive) | 9% (inactive) | 0% (inactive) | 
OCCN(CCO)c1ccc2ccccc2c1 | 96.5% (inactive) |  | 99.6% (inactive) | 96.5% (inactive) | 66.7% | 267% (inactive) | 0.94% (inactive) | 98.1% (inactive) | 2% (inactive) | -2.38% (inactive) | -3.97% (inactive) | 4.81% (inactive) | 103% (inactive) | -0.21 (inactive) | 10% (inactive) | 5.6% (inactive) | 98.9% (inactive)
c1ccc2c(c1)CCCC2C1=NCCN1 (stereo not given) | 98.2% (inactive) |  | 102% (inactive) | 108% (inactive) | 69.5% | 263% (inactive) | -15.6% (inactive) | 82.6% (inactive) | -1% (inactive) | -24.5% (inactive) | -7.04% (inactive) | 1.56% (inactive) | 101% (inactive) | -0.04 (inactive) | 19% (inactive) | 8.8% (inactive) | 110% (inactive)
COc1cc2c(cc1OC)C(Cc1ccc(O)cc1)N(C)CC2 (stereo not given) | 99% (inactive) | 127% (inactive) | 108% (inactive) | 80.9% (inactive) | 56% | 289% (inactive) | 8.4% (inactive) | 104% (inactive) | 4% (inactive) | -6.53% (inactive) | 2.93% (inactive) | 0.76% (inactive) | 108% (inactive) | 0.27 (inactive) | 8% (inactive) | 2.46% (inactive) | 
O=P(O)(O)CP(=O)(O)O | 91.9% (inactive) |  | 90.5% (inactive) | 123% (inactive) | 61.8% | 178% (inactive) | 22.7% (inactive) | 93% (inactive) | 0% (inactive) | -17.7% (inactive) | -22.1% (inactive) | -0.51% (inactive) | 101% (inactive) | 0 (inactive) | -3% (inactive) | 28.5% (inactive) | 122% (inactive)
COc1cccc(N2CC(O)=C(c3nc4ccccc4c(=O)[nH]3)C2=N)c1 | 97.9% (inactive) | 130% (inactive) | 116% (inactive) | 75.9% (inactive) | 58.4% | 140% (inactive) | 11.3% (inactive) | 106% (inactive) | 5% (inactive) | 20.8% (inactive) | 2.43% (inactive) | 8.28% (inactive) | 103% (inactive) | -0.2 (inactive) | 14% (inactive) | 2.46% (inactive) | 
COc1ccc(-c2coc3cc(O)cc(O)c3c2=O)cc1 | 88.2% (inactive) | 99.9% (inactive) | 116% (inactive) | 72.6% (inactive) | 58.4% | 199% (inactive) | 5.49% (inactive) | 106% (inactive) | 0% (inactive) | -6.34% (inactive) | 1.72% (inactive) | 1.71% (inactive) | 101% (inactive) | -0.28 (inactive) | 7% (inactive) | -9.83% (inactive) | 
COc1ccc(CN(C)CCc2ccccn2)cc1OC | 104% (inactive) |  | 102% (inactive) | 74.3% (inactive) | 55.5% | 91.8% (inactive) | -15.4% (inactive) | 95.8% (inactive) | 3% (inactive) | 6.81% (inactive) | -9.53% (inactive) | 20.5% (active) | 98.7% (inactive) | -0.03 (inactive) | 2% (inactive) | -28% (inactive) | 90.6% (inactive)
Cc1ccc(NCCC(=O)c2ccccc2)cc1Cl | 86.2% (inactive) | 110% (inactive) | 110% (inactive) | 78.7% (inactive) | 63% | 171% (inactive) | 28.8% (inactive) | 99.7% (inactive) | 2% (inactive) | 2.53% (inactive) | -12.3% (inactive) | 2.25% (inactive) | 98% (inactive) | -0.24 (inactive) | 10% (inactive) | -0.82% (inactive) | 
Cc1cc(-c2ccccc2)nnc1NCCN1CCOCC1 | 102% (inactive) | 114% (inactive) | 93.9% (inactive) | 74.3% (inactive) | 67.8% | 223% (inactive) | 0.64% (inactive) | 94.8% (inactive) | 32% (active) | 2.57% (inactive) | -1.22% (inactive) | -0.98% (inactive) | 109% (inactive) | 0 (inactive) | 19% (inactive) | 4.09% (inactive) | 
